A number with no mark means an inactive call. For some of these results: Results with a measured potency or affinity are listed apart. Active and inactive are the calls of the source. How the calls were made is not given here.
How the values were obtained:
[1] = Ebola virus entry assay, green fluorescence channel
[2] = Ebola virus entry assay, blue channel fluorescence
[3] = Ebola virus entry assay, green channel fluorescence
Wherever efficacy is given: 0% is about no effect.

Structure (SMILES)	efficacy [1]	outcome [2]	outcome [3]
O=C(O)c1c(O)c(-c2ccccc2)nc2ccccc12	18%	inactive	inactive
O=C(O)c1[nH]n(-c2ccc(S(=O)(=O)O)cc2)c(=O)c1N=Nc1ccc(S(=O)(=O)O)cc1	23%	inactive	inactive
CNCc1ccccc1	-19.2%	inactive	inactive
C[C@H]1C[C@H](O)c2ccsc2S1(=O)=O	20.1%	inactive	inactive
CC[N+]1(CC)CCC(OC(=O)C(O)(c2ccccc2)c2ccccc2)C1 (centres undefined)	-22.9%	inactive	inactive
Cc1cc(C(C#N)c2ccc(Cl)cc2)c(Cl)cc1NC(=O)c1cc(I)cc(I)c1O (centres undefined)	-32.3%	inactive	–
CC(=O)OCC(=O)[C@@]1(OC(C)=O)[C@@H](C)C[C@H]2[C@@H]3C[C@H](F)C4=CC(=O)C=C[C@]4(C)[C@@]3(F)[C@@H](O)C[C@@]21C	58.7%	inactive	–
CCCCC(CC)CN1CN(CC(CC)CCCC)CC(C)(N)C1 (centres undefined)	-31.6%	–	–
CCc1cc(S(=O)(=O)O)c2cc(C(C)C)cccc1-2	18.8%	inactive	inactive
O=C(N/N=C/c1ccccc1O)c1ccncc1	66.8%	inactive	–
Cc1cc(CC(=O)O)c(C)n1-c1ccc(Cl)cc1	41.9%	inactive	–
COCCOC(=O)C1=C(C)NC(C)=C(C(=O)OC(C)C)C1c1cccc([N+](=O)[O-])c1 (centres undefined)	27.1%	inactive	–
O=C(O)c1ccccc1OP(=O)(O)O	11.4%	inactive	inactive
O=C(C1CCCCC1)N1CC(=O)N2CCCc3ccccc3C2C1 (centres undefined)	76.1%	inactive	–
O=C(O)CCCCCCCC(=O)O	17.2%	inactive	inactive
COc1cc(C)nc(-n2nc(C)cc2OC)n1	-14.1%	inactive	inactive
N[C@@H](CCC(=O)N[C@@H](CS)C(=O)NCC(=O)O)C(=O)O	-20.9%	inactive	–
N=C(N)N	19.5%	inactive	inactive

Structure (SMILES)	efficacy [1]	outcome [2]	outcome [3]
CC(=O)Nc1c(I)cc(I)c(C(=O)O)c1I	-9.82%	inactive	inactive
CC(=O)O[C@]1(C(C)=O)CC[C@H]2[C@@H]3C[C@H](C)C4=CC(=O)CC[C@]4(C)[C@H]3CC[C@@]21C	38.2%	inactive	–
COC(=O)N/N=C/c1c[n+]([O-])c2ccccc2[n+]1[O-]	35%	inactive	–
C[n+]1c2cc(N)ccc2cc2ccc(N)cc21 (tested in a mixture with another compound)	129%	–	–
CCOC(=O)/C=C(C)/C=C/C=C(C)/C=C/c1c(C)cc(OC)c(C)c1C	27.5%	inactive	inactive
O=C(NCC(O)CO)c1c(I)c(C(=O)NCC(O)CO)c(I)c(N(CCO)C(=O)CO)c1I (centres undefined)	35.5%	inactive	–
CCN1CCC[C@H]1CNC(=O)c1c(O)c(Cl)cc(Cl)c1OC	-17.7%	inactive	inactive
COc1cccc(OC)c1C(=O)N[C@@H]1C(=O)N2[C@@H]1SC(C)(C)[C@@H]2C(=O)O	19.6%	inactive	inactive
CC(=O)c1ccc(OCC(=O)N2CCCCC2)cc1	-14.3%	inactive	inactive
O=C(O)[C@@H](O)[C@H](O)[C@H](O)[C@@H](O)C(=O)O	-24.9%	inactive	inactive
COC(=O)c1ccc(NC(C)=O)cc1OC	15.6%	inactive	inactive
Clc1cccc(C(c2ccc3nc[nH]c3c2)n2ccnc2)c1 (centres undefined)	-19.4%	inactive	inactive
COc1cc(NS(=O)(=O)c2ccc(N)cc2)nc(C)n1	-19.1%	inactive	inactive
O=C(NCCO[N+](=O)[O-])c1cccnc1	-12.5%	inactive	inactive
C[N+]1(CCF)[C@@H]2CC[C@H]1CC(OC(=O)C(O)(c1ccccc1)c1ccccc1)C2 (some centres undefined)	-17.5%	inactive	inactive
O=C(O)Cn1c(=O)n(Cc2ccc(Br)cc2F)c(=O)c2ccc(Cl)cc21	-18.1%	inactive	inactive
CCCCCC[C@@H](CCC)C(=O)O	13.6%	inactive	inactive
O=C(Oc1ccccc1C(=O)O)c1ccccc1O	10%	inactive	inactive

From PubChem BioAssay (NCATS)
